Data on 40 molecules can be found in PubChem BioAssay.

Structures are written as SMILES. Activity calls are given as the source filed them.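 The calls were made as follows, unless noted: active = visual image review flags a hit and inhibition of aggregation exceeds 20%; inconclusive = visual hit but inhibition at or below 20%; inactive = no hit on visual image review.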

The first experiment can be described thus: inhibitors of TNFa-induced NFkB p65 translocation, primary screen, imaging, HUVEC, MLSMR starter and 10KST1 sets (AID 438;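 active = inhibition above 20% together with a positive visual image hit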;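 also: compound added about 3h40 before a 20 min TNFalpha stimulation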;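 as to inhibition: signal is the nuclear over cytoplasmic p65 intensity ratio per well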). Particulars: HUVEC TNFa-induced p65 nuclear translocation; cell count: measured here: nuclei count (cytotoxicity indicator), at 2.08 µM; inhibition: at 2 µM, stronger effect = higher value, 0% TNFa-plus-vehicle, 100% no-TNFa wells.
As usually defined, the inhibition is the relative decrease from the control value, in per cent. For `Cn1c(Cc2ccccc2)nnc1SCC(=O)N1CCOCC1`, the inhibition is -0.8% (inactive) and the cell count is 492.
Taken in the same sequence, the figures for `CCOC(=O)N1CCN(C(=O)c2c(-c3ccccc3)noc2C)CC1` were 0% (inactive) and 816.
For the molecule `Cc1csc(NC(=O)CCCSc2nc3ccccc3s2)n1`, the cell count worked out at 387 and the inhibition was 0.9% (inactive).
Taken in the same sequence, the figures for `COc1ccc(-c2nc(C#N)c(N3CCOCC3)o2)cc1OC` were 257 and -4.8% (inactive).
As to `COCCn1nnnc1CN1CCC(Cc2ccccc2)CC1`, the inhibition is -16.4% (inactive) and the cell count was 513.
Turning to `c1cc2c(cc1Cn1cnnn1)OCO2`, the inhibition was 2.1% (inactive) and the cell count amounted to 599.
`O=C(OCCN1C(=O)c2ccccc2C1=O)c1ccc(S(=O)(=O)N2CCCCCC2)cc1`: the cell count was found to be 390 and the inhibition is -9.2% (inactive).
Taken in the same sequence, the figures for `CCCN(Cc1cc2cc(C)ccc2[nH]c1=O)C(=O)c1cccc(OC)c1` were 594 and 8.2% (inactive).
Taken in the same sequence, the figures for `c1ccn2c(SCc3ccc4c(c3)OCCO4)nnc2c1` were 793 and -10.5% (inactive).
Regarding `Cc1ccc(-n2c(Cn3cnc4ccccc43)nnc2SCC(=O)O)cc1`, the inhibition is -9.8% (inactive) and the cell count amounted to 610.
For the molecule `CSc1ccc(S(=O)(=O)Nc2cccc(F)c2)cc1`, the cell count turned out to be 342 and the inhibition was 1% (inactive).
Taken in the same sequence, the figures for `Cc1cc(NC(=O)CCCN2C(=O)c3cccnc3C2=O)no1` were 429 and 5.6% (inactive).
Taken in the same sequence, the figures for `C=CCn1c(SCC(=O)NCC2CCCO2)nc2scc(-c3ccco3)c2c1=O` (stereo not given) were 557 and -10.3% (inactive).
For `CCOC(=O)N1CCC(NC(=O)CCN2C(=O)COc3ccccc32)CC1`, the inhibition is -2.6% (inactive) and the cell count was found to be 322.
Taken in the same sequence, the figures for `Cc1cccc(Nc2nc(N)nc(CN3CCC(C(N)=O)CC3)n2)c1C` were -4.3% (inactive) and 720.
Taken in the same sequence, the figures for `CC(NS(=O)(=O)c1ccc(F)cc1)C(c1cccs1)N1CCN(C)CC1` (stereo not given) were -3.7% (inactive) and 390.
Taken in the same sequence, the figures for `COC(=O)c1cccc(NC(=O)Cc2coc3cc(OC)ccc23)c1` were 11.4% (inactive) and 402.
Turning to `C[C@@H]1C[C@H](O)c2cc(Cl)ccc2N1`, the inhibition was -7.2% (inactive) and the cell count came out at 404.
In the case of `Cc1cccc(C)c1OCc1nnc(SCC(=O)Nc2ccccc2F)o1`, the inhibition is -12% (inactive) and the cell count is 592.
As for `COc1cc2c(=O)nc3n(c2cc1OC)C(c1ccccc1)N=C(N)N3` (stereo not given), the inhibition was -11.9% (inactive) and the cell count was determined as 398.
`CC(=O)N1CCN(S(=O)(=O)c2cccc(C(=O)Nc3ccc4c(c3)CCC4)c2)CC1`: the inhibition is 10.5% (inactive) and the cell count came to 442.
Regarding `Cn1c(=O)c(=O)n(C)c2cc(S(=O)(=O)N3CCCCC3)ccc21`, the cell count was determined as 289 and the inhibition is 0.7% (inactive).
With `O=C(COC(=O)C12CC3CC(CC(O)(C3)C1)C2)N1CCN(S(=O)(=O)c2ccc(Cl)cc2)CC1`, the cell count was found to be 371 and the inhibition is 4.7% (inactive).
Taken in the same sequence, the figures for `O=S(=O)(c1ccc(S(=O)(=O)N2CCN3CCCC3C2)cc1)N1CCCC1` (stereo not given) were 575 and -5.3% (inactive).
For `CC(C)CC1NC(=O)N(CC(=O)N2CCN(S(=O)(=O)c3ccc(Cl)cc3)CC2)C1=O` (stereo not given), the inhibition is 4% (inactive) and the cell count came out at 716.
Taken in the same sequence, the figures for `CCN(C1CCCCC1)S(=O)(=O)c1ccc(S(=O)(=O)N2CCN(CCC#N)CC2)cc1` were 3.3% (inactive) and 870.
In the case of `C=CCOc1nc2c(c(=O)n(C)c(=O)n2C)n1C`, the cell count worked out at 339 and the inhibition is 1% (inactive).
With `Cn1nnnc1SCC(=O)N1CCN(c2cccc(Cl)c2)CC1`, the inhibition is -2.9% (inactive) and the cell count was 360.
On to `Cn1c(=O)[nH]c(=O)c2c1ncn2CCN1CCOCC1`, for which the cell count is 696 and the inhibition is -12.1% (inactive).
Taken in the same sequence, the figures for `Cc1cnn(Cc2ccccc2)c1N` were 638 and 2.3% (inactive).
Take `CCOc1ccc(-c2nc(C#N)c(NCc3ccc4c(c3)OCO4)o2)cc1`: the cell count was 801 and the inhibition was 1.8% (inactive).
Taken in the same sequence, the figures for `N[C@@H](Cc1ccccc1)c1nnc2sc(SCc3ccccc3)nn12` were 444 and -5.5% (inactive).
On to `CCOC(=O)c1cc2sc(C)cc2n1C(C)C(=O)OCC` (stereo not given), for which the cell count was 291 and the inhibition was 0.5% (inactive).
Taken in the same sequence, the figures for `CCn1nnc(NC(=O)c2ccccc2Br)n1` were 229 and 10.3% (inactive).
Taken in the same sequence, the figures for `CCOc1cc(-c2nc3ccccn3c2NCC2CCCO2)ccc1O` (stereo not given) were 406 and -0.9% (inactive).
Taken in the same sequence, the figures for `Cc1ccc(O)c(-c2cc3ccccc3[nH]2)c1` were 616 and -4.8% (inactive).
With `CC(=O)c1c(C)[nH]c(C(=O)N2CCN(C(=O)c3ccco3)CC2)c1C`, the inhibition was -19.9% (inactive) and the cell count came out at 233.
Taken in the same sequence, the figures for `O=S(=O)(c1ccc(Oc2ccc(-c3nnco3)cc2)nc1)N1CCC(Cc2ccccc2)CC1` were -10.6% (inactive) and 396.
Taken in the same sequence, the figures for `O=C(Nc1ccccc1N1CCN(c2ccc(F)cc2)CC1)c1ccccc1` were 7.6% (inactive) and 423.
Taken in the same sequence, the figures for `Cc1cc(C)n2cc(CSc3nnnn3C)nc2n1` were -36.9% (inactive) and 532.

The next experiment is described as follows: inhibitors of mutant huntingtin aggregation, primary screen, imaging, exon1htt(103Q)mCFP cells, high-content imaging (AID 483).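 Also: compound exposure lasted 3 days before fixation.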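 As to nuclei count: percent of the per-plate median nuclei count of sample wells.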 Particulars: exon1htt(103Q)mCFP cell line, aggregate imaging, at 2 µM; inhibition of aggregation: stronger effect = higher value; nuclei count: measured here: cell count, toxicity.
Take `Cn1c(Cc2ccccc2)nnc1SCC(=O)N1CCOCC1`: the nuclei count was 103% and the inhibition of aggregation was -33% (inactive).
Consider `CCOC(=O)N1CCN(C(=O)c2c(-c3ccccc3)noc2C)CC1`, for which the nuclei count turned out to be 107% and the inhibition of aggregation was -5.9% (inactive).
For the molecule `Cc1csc(NC(=O)CCCSc2nc3ccccc3s2)n1`, the inhibition of aggregation is 0.5% (inactive) and the nuclei count was found to be 97.4%.
Taken in the same sequence, the figures for `COc1ccc(-c2nc(C#N)c(N3CCOCC3)o2)cc1OC` were 30.6% (active) and 92.9%.
Taken in the same sequence, the figures for `COCCn1nnnc1CN1CCC(Cc2ccccc2)CC1` were -12.1% (inactive) and 113%.
As for `c1cc2c(cc1Cn1cnnn1)OCO2`, the nuclei count turned out to be 107% and the inhibition of aggregation was -6.5% (inactive).
Taken in the same sequence, the figures for `O=C(OCCN1C(=O)c2ccccc2C1=O)c1ccc(S(=O)(=O)N2CCCCCC2)cc1` were 95.1% and -7.2% (inactive).
On to `CCCN(Cc1cc2cc(C)ccc2[nH]c1=O)C(=O)c1cccc(OC)c1`, for which the nuclei count turned out to be 101% and the inhibition of aggregation was -3.9% (inactive).
Taken in the same sequence, the figures for `c1ccn2c(SCc3ccc4c(c3)OCCO4)nnc2c1` were 88.9% and 11.4% (inactive).
Taken in the same sequence, the figures for `Cc1ccc(-n2c(Cn3cnc4ccccc43)nnc2SCC(=O)O)cc1` were 108% and -19.4% (inactive).
Taken in the same sequence, the figures for `CSc1ccc(S(=O)(=O)Nc2cccc(F)c2)cc1` were 82.9% and -4.6% (inactive).
As to `Cc1cc(NC(=O)CCCN2C(=O)c3cccnc3C2=O)no1`, the nuclei count came to 100% and the inhibition of aggregation was 17.7% (inactive).
Consider `C=CCn1c(SCC(=O)NCC2CCCO2)nc2scc(-c3ccco3)c2c1=O` (stereo not given), for which the nuclei count worked out at 98.5% and the inhibition of aggregation was -29.4% (inactive).
Taken in the same sequence, the figures for `CCOC(=O)N1CCC(NC(=O)CCN2C(=O)COc3ccccc32)CC1` were 106% and 11.5% (inactive).
Take `Cc1cccc(Nc2nc(N)nc(CN3CCC(C(N)=O)CC3)n2)c1C`: the nuclei count worked out at 108% and the inhibition of aggregation was -5.8% (inactive).
For the molecule `CC(NS(=O)(=O)c1ccc(F)cc1)C(c1cccs1)N1CCN(C)CC1` (stereo not given), the inhibition of aggregation was -11.1% (inactive) and the nuclei count was 104%.
Taken in the same sequence, the figures for `COC(=O)c1cccc(NC(=O)Cc2coc3cc(OC)ccc23)c1` were 5.4% (inactive) and 75.4%.
Taken in the same sequence, the figures for `C[C@@H]1C[C@H](O)c2cc(Cl)ccc2N1` were 17.5% (inactive) and 97.5%.
Consider `Cc1cccc(C)c1OCc1nnc(SCC(=O)Nc2ccccc2F)o1`, for which the inhibition of aggregation was 21.8% (inactive) and the nuclei count was found to be 67.2%.
Consider `COc1cc2c(=O)nc3n(c2cc1OC)C(c1ccccc1)N=C(N)N3` (stereo not given), for which the inhibition of aggregation was 17.7% (inactive) and the nuclei count is 86.3%.
Taken in the same sequence, the figures for `CC(=O)N1CCN(S(=O)(=O)c2cccc(C(=O)Nc3ccc4c(c3)CCC4)c2)CC1` were -6.6% (inactive) and 118%.
Taken in the same sequence, the figures for `Cn1c(=O)c(=O)n(C)c2cc(S(=O)(=O)N3CCCCC3)ccc21` were 22.5% (inactive) and 83.6%.
As for `O=C(COC(=O)C12CC3CC(CC(O)(C3)C1)C2)N1CCN(S(=O)(=O)c2ccc(Cl)cc2)CC1`, the nuclei count turned out to be 95.7% and the inhibition of aggregation is 0.7% (inactive).
Taken in the same sequence, the figures for `O=S(=O)(c1ccc(S(=O)(=O)N2CCN3CCCC3C2)cc1)N1CCCC1` (stereo not given) were 49.8% and 31.8% (inactive).
For `CC(C)CC1NC(=O)N(CC(=O)N2CCN(S(=O)(=O)c3ccc(Cl)cc3)CC2)C1=O` (stereo not given), the nuclei count was 93% and the inhibition of aggregation is 11.8% (inactive).
With `CCN(C1CCCCC1)S(=O)(=O)c1ccc(S(=O)(=O)N2CCN(CCC#N)CC2)cc1`, the inhibition of aggregation is 8% (inactive) and the nuclei count came out at 102%.
Taken in the same sequence, the figures for `C=CCOc1nc2c(c(=O)n(C)c(=O)n2C)n1C` were -1.3% (inactive) and 113%.
Taken in the same sequence, the figures for `Cn1nnnc1SCC(=O)N1CCN(c2cccc(Cl)c2)CC1` were 10.8% (inactive) and 94.4%.
Taken in the same sequence, the figures for `Cn1c(=O)[nH]c(=O)c2c1ncn2CCN1CCOCC1` were -10.8% (inactive) and 107%.
As for `Cc1cnn(Cc2ccccc2)c1N`, the inhibition of aggregation is -4.6% (inactive) and the nuclei count is 105%.
Taken in the same sequence, the figures for `CCOc1ccc(-c2nc(C#N)c(NCc3ccc4c(c3)OCO4)o2)cc1` were -13.1% (inactive) and 93.8%.
Regarding `N[C@@H](Cc1ccccc1)c1nnc2sc(SCc3ccccc3)nn12`, the nuclei count was determined as 84.8% and the inhibition of aggregation is -1.7% (inactive).
Taken in the same sequence, the figures for `CCOC(=O)c1cc2sc(C)cc2n1C(C)C(=O)OCC` (stereo not given) were 106% and -7% (inactive).
`CCn1nnc(NC(=O)c2ccccc2Br)n1`: the nuclei count is 66% and the inhibition of aggregation is 6.4% (inactive).
On to `CCOc1cc(-c2nc3ccccn3c2NCC2CCCO2)ccc1O` (stereo not given), for which the nuclei count turned out to be 94.3% and the inhibition of aggregation is -2.6% (inactive).
Consider `Cc1ccc(O)c(-c2cc3ccccc3[nH]2)c1`, for which the nuclei count came out at 98.8% and the inhibition of aggregation was 20% (inactive).
Taken in the same sequence, the figures for `CC(=O)c1c(C)[nH]c(C(=O)N2CCN(C(=O)c3ccco3)CC2)c1C` were 94.7% and 9.5% (inactive).
For the molecule `O=S(=O)(c1ccc(Oc2ccc(-c3nnco3)cc2)nc1)N1CCC(Cc2ccccc2)CC1`, the nuclei count came out at 102% and the inhibition of aggregation is -26.7% (inactive).
Taken in the same sequence, the figures for `O=C(Nc1ccccc1N1CCN(c2ccc(F)cc2)CC1)c1ccccc1` were 104% and -1% (inactive).
Taken in the same sequence, the figures for `Cc1cc(C)n2cc(CSc3nnnn3C)nc2n1` were 106% and 9.5% (inactive).
